TLR4-MyD88 BLA = blocks binding of human TLR4 to MyD88. O00206+Q99836. HeLa CL3-4 TLR4/MyD88 BLA complementation, FRET ratio. inhibition, % at 8.4 µM. actives 0.18% (n = 200,000). AID 861; in the data active = inhibition above about 25%
HSF-1 act = increases HSF-1 driven luciferase reporter signal; NIH3T3-HGL HSF-1 luciferase reporter, MG132, 8 h; 100% = twice DMSO control signal; activation, % at 9 µM; actives 1.7% (n = 300,000); AID 504408;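 active = mean replicate activation of at least 50% with a set share of replicates each reaching 50%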
HSF1 inhib = HSF1 inhibition; NIH3T3-HGL HSE-luciferase, MG132-induced, luminescence 8 h; active compounds read low; activity change, negative = inhibition, % at 7.5 µM (by protocol); actives 0.77% (n = 300,000);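 active = more than half of replicate wells show activity change below -50%, luminescence cut by over half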;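 also: luciferase reports HSF-1 transcriptional activity via heat shock element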
TLR9-MyD88 inh = blocks human TLR9 binding to MyD88; Q9NR96+Q99836; CHO BLA complementation TLR9-MyD88, CCF4 FRET ratio; inhibition, % at 4.98 µM; actives 0.21% (n = 340,000);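 active = inhibition above the mean over all tested compounds plus 3 SD, cut at about 21% in these data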
NOD2 RIPK2 PPI = NOD2-RIPK2 protein interaction inhibition | O43353 | inhibition, % at 4.98 µM | actives 0.38% (n = 360,000) | CHO BLA complementation NOD2-RIPK2, CCF4 ratio; in the data active = inhibition above about 21%
Target sequence (O43353 whole entry, looked up): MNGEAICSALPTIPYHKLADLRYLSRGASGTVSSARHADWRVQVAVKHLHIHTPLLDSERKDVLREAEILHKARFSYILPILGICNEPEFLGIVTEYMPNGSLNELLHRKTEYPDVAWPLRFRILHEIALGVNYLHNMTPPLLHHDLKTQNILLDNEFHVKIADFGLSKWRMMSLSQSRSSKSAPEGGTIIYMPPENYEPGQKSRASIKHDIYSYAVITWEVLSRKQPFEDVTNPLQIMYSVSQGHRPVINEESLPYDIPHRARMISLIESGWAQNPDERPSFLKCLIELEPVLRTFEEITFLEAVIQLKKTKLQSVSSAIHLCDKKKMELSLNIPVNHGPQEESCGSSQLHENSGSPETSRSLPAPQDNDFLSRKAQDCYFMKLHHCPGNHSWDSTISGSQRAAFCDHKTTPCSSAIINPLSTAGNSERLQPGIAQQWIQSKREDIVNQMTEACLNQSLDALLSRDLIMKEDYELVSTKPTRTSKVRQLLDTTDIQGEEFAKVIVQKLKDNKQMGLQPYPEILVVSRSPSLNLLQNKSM
A number is an active result; i = inactive; nt = no result given. Hits are enriched below; roughly 2.4% of the tested compounds scored in any of these assays.

SMILES	TLR4-MyD88 BLA	HSF-1 act	HSF1 inhib	TLR9-MyD88 inh	NOD2 RIPK2 PPI
CCOc1ccccc1/C=C/c1onc(C)c1S(=O)(=O)N1CCC(C(=O)NC(C)(C)C)CC1	nt	i	-83	i	i
CCCS(=O)(=O)c1nnnn1-c1cccc(OC)c1	i	i	-95	i	i
O=C(c1cc(C2CC2)nn1-c1ccccc1)N1CCN(Cc2ccccc2)CC1	nt	nt	nt	i	i
COc1cc(C=C(c2nc3ccccc3s2)c2nc3ccccc3s2)ccc1O	i	i	i	i	i
CC1CCCC(NC(=O)COC(=O)COc2ccc(C#N)cc2)C1C (stereo not drawn)	nt	nt	nt	i	i
CN(C)CCCn1c2c(c(SCC(=O)Nc3ccc4c(c3)OCCO4)nc1=O)CCCC2	nt	nt	nt	i	i
O=C(Nc1cc(Cl)cc(Cl)c1)Nc1cnccn1	nt	i	i	i	i
Cn1c(=O)c(-c2cccc(Cl)c2)c(O)c2ccccc21	nt	i	i	i	i
CCOC(=O)C1(C)NC(c2ccc(O)cc2)C2C(=O)N(c3ccccc3)C(=O)C21 (stereo not drawn)	nt	i	-54	i	i
S=C(Nc1ccc2nsnc2c1)N1CCCCCC1	i	62	i	i	i
Cc1cccc(OCCCC(=O)Nc2nccs2)c1	i	67	i	i	i
CCCCN(CC)c1nc(N)c(C#N)c(CC#N)c1C#N	i	i	i	i	i
Cc1cccc(CN2CCC(C(=O)Nc3cccc(-c4cscn4)c3)CC2)n1	nt	82.4	i	i	i
O=C(CC[C@H]1O[C@@H](n2ccc(=O)[nH]c2=O)[C@H](O)[C@@H]1O)N[C@H](Cc1ccccc1)C(=O)NCc1ccccc1	nt	nt	nt	nt	i
CC(=O)Oc1ccc(C(=O)Cc2ccc3ccccc3n2)c(O)c1C	i	76.4	i	i	i
Cc1cccc(NC(=O)c2ccc(COc3ccc4ccccc4c3)o2)n1	i	68	i	i	i
Cc1cnc(-c2nnc(N(C)C(=O)c3cccnc3)s2)cn1	i	i	i	i	i
Cc1ccc(-c2cc(C(=O)N3CCN(c4ncccn4)CC3)c3cc(Br)ccc3n2)o1	i	76	i	i	i
COc1ccc2oc(=Nc3cc(F)ccc3F)c(C(N)=O)cc2c1	i	70	i	i	i
CN(Cc1cc(Cl)cc(Cl)c1)CC(C(=O)c1ccccc1)c1ccccc1 (stereo not drawn)	nt	nt	nt	i	i
COCc1cc(CN2CCN(CCc3ccccc3)C(CCO)C2)ccc1OC (stereo not drawn)	nt	190.3	i	i	i
Nc1c(C(=O)c2ccccc2)oc2ccc(Br)cc12	i	62.6	i	i	i
Cc1ccc(NCc2nc3ccccc3n2C)c(C)c1	nt	63.6	i	i	i
COn1c(-c2ccc(Cl)cc2)nc2ncccc21	nt	i	i	i	i
O=C1/C(=C/c2cccnc2)CCc2c1[nH]c1ccccc21	i	i	i	i	i
SMILES	TLR4-MyD88 BLA	HSF-1 act	HSF1 inhib	TLR9-MyD88 inh	NOD2 RIPK2 PPI
Nc1nn(-c2ccccc2)c(N)c1N=Nc1ccccc1F	i	59	i	i	i
CC(C)(C)c1ccc(OCC(=O)NN2Cc3ccccc3C2=N)cc1	i	92	i	i	i
Cc1nn(-c2ccccc2Cl)c(Cl)c1/C=N/Nc1nc2ccccc2s1	i	i	-84	i	i
CN(C)C1=NCCN1CCc1cccc(F)c1	nt	i	i	i	i
COc1ccc(-c2nc(CNS(=O)(=O)c3ccc(OC)c(OC)c3)cs2)cc1	i	i	-63	i	i
COC(=O)C1(Cc2ccccc2)NC(c2ccccc2C)C2C(=O)N(c3ccc4c(c3)OCO4)C(=O)C21 (stereo not drawn)	i	i	-73	i	i
CCCCn1c(/C=N/Nc2nc3ccccc3[nH]2)nc2ccccc21	i	i	i	i	i
CCOc1ccc(N2CC(C(=O)NC3CCCCCC3)CC2=O)cc1 (stereo not drawn)	nt	i	i	i	i
Cc1cccc(CSc2nc(N)c(C#N)c(-c3cccs3)c2C#N)c1	i	i	i	i	i
C/C(=C\c1ccc(Br)cc1)C(=O)c1c(C)cc(C)[nH]c1=O	nt	i	i	i	i
CCOc1cc(N2CCOCC2)c(OCC)cc1NC(=O)c1cccc(N(C)C)c1	i	i	-51	i	i
COc1cccc(C(C(=O)NC(C)(C)C)N(CCc2ccccc2)C(=O)CCC(=O)Nc2cc(C)on2)c1OC (stereo not drawn)	nt	i	i	i	i
Cc1ccc(NC(=O)c2c(C)nn(-c3ccccc3)c2Cl)cc1	i	i	i	i	i
COc1ccc(C2Nc3ccccc3C(=O)N2Cc2ccco2)cc1COc1ccc(NC(C)=O)cc1 (stereo not drawn)	i	58.0	i	i	i
COc1cc2c(cc1OC)C(C(=O)NC1CC1)C1c3ccccc3CCN1C2=O (stereo not drawn)	i	i	-61.0	i	i
C=CCOc1ccc(/C=N/N2C(=O)C(CC(=O)Nc3ccc(F)cc3F)SC2=NC)cc1 (stereo not drawn)	i	54	i	i	i
Cc1ccc(S(=O)(=O)c2ncccc2[N+](=O)[O-])cc1	nt	i	-97	i	i
COc1ccc(OC)c(C2C(C(=O)Nc3nc4ccccc4s3)=C(C)NC3=C2C(=O)CCC3)c1 (stereo not drawn)	i	75	i	i	i
Cc1c(C(=O)Nc2ccccc2[N+](=O)[O-])csc1-c1ccccc1	i	61	i	i	i
COC(=O)c1ccc(OC(=O)CCN2c3ccccc3Sc3ccccc32)cc1	i	i	i	i	i
CC(=Nc1ccccc1)C1=C(O)CCCC1=O	i	63	i	i	i
COc1ccc(N2CC(C(=O)Nc3nc4ccc(F)cc4s3)CC2=O)c(OC)c1 (stereo not drawn)	nt	i	i	i	i
CC(C)n1ncc2c(C(=O)NCCc3ccc(F)cc3)cc(C3CC3)nc21	nt	nt	nt	i	i
CCN(CC(=O)Nc1c(F)cccc1F)C(=O)C1COc2ccccc2O1 (stereo not drawn)	nt	nt	nt	i	i
COc1ccc(Nc2nc(N)nc(CSc3nccn3C)n2)cc1	i	55	i	i	i
SMILES	TLR4-MyD88 BLA	HSF-1 act	HSF1 inhib	TLR9-MyD88 inh	NOD2 RIPK2 PPI
CCOC(=O)C1CCCN(C(=O)c2sc3nc(C)nc(N(CC)CC)c3c2C)C1 (stereo not drawn)	i	56.9	i	i	i
CCCn1c(NC(=O)c2ccccc2)nc2ccccc21	i	i	i	i	i
Cc1noc(C)c1CSCC(=O)Nc1ccc(S(=O)(=O)C(F)F)cc1	nt	i	-58	i	i
CCOc1cc(/C=C/C(=O)c2ccc3c(c2)OCCO3)ccc1OCC(=O)N(C)C	nt	68	i	i	i
Clc1ccc(OCc2nc(-c3ccncc3)no2)c(Br)c1	i	85.2	i	i	i
Cc1nc(N2CCN(C)CC2)c2sc(=S)n(-c3ccccc3)c2n1	i	i	i	i	i
COCCCN1CCc2[nH]c(=S)[nH]c(=O)c2C1	i	58.1	i	i	i
CCC(CO)NCC#Cc1ccccc1 (stereo not drawn)	i	62.1	i	i	i
COc1cccc(/C=C(/C#N)c2nc3ccccc3[nH]2)c1OC(C)C(=O)O (stereo not drawn)	nt	i	i	i	i
